Screen size: about 37,000 compounds; about 2,800 (7.6%) were called active. Roughly 1% stayed inconclusive and do not appear here. The list comes from a sample in which actives are over-represented; it also holds similar structures and randomly drawn compounds. A number with no mark means an inactive call. No stated cut-off is given here; in the data, active means inhibition above about 80%; inconclusive means no clear call, values can overlap the other calls; inactive means below that.
Experiment: NOMO-1 AML cell viability reduction, primary screen, STK33 inhibitor project, CellTiter-Glo luminescence (AID 2330)
Settings: NOMO-1 AML viability, 72 h, stronger effect = higher value, concentration not given here

Compound	inhibition
CCOC(=O)c1nnn2c1nc(N1CCN(c3ccccc3)CC1)c1ccccc12	101% (active)
COc1ccc(NC(=O)Nc2ccc3c(c2)C(=O)N([C@@H](C)CO)C[C@H](C)[C@@H](CN(C)C(=O)NC2CCCCC2)O3)cc1	-2.68%
COc1cc([C@H]2OC[C@H]3[C@@H]2CO[C@@H]3c2cc(OC)c(O[C@@H]3O[C@H](CO)[C@@H](O)[C@H](O)[C@H]3O)c(OC)c2)cc(OC)c1O	-2.62%
C[C@H]1CN([C@@H](C)CO)C(=O)Cc2cc(NS(=O)(=O)c3cccs3)ccc2O[C@@H]1CN(C)Cc1ccc(Oc2ccccc2)cc1	78.4%
Cc1ccc(S(=O)(=O)Nc2ccc3c(c2)C(=O)N([C@@H](C)CO)C[C@H](C)[C@@H](CN(C)S(=O)(=O)c2ccc(C)cc2)O3)cc1	-8.16%
CCOc1ccc(NC(=O)C2CC(=O)n3c(nc4ccccc43)N2)cc1 (stereo not given)	2.2%
COC(=O)c1cc(OC)c(OC)cc1NC(=O)c1cc(-c2ccc(C)o2)nc2ccccc12	92.8% (active)
C[C@H]1CN([C@@H](C)CO)C(=O)c2cc(NC(=O)Cc3cn(C)c4ccccc34)ccc2O[C@@H]1CN(C)Cc1ccc(Cl)c(Cl)c1	87.6% (active)
C[C@@H]1CN([C@H](C)CO)C(=O)c2cccc(NC(=O)NC3CCCCC3)c2O[C@H]1CN(C)Cc1ccc(C(F)(F)F)cc1	101% (active)
C[C@H](CO)N1C[C@H](C)[C@H](CN(C)Cc2ccc(C(F)(F)F)cc2)Oc2ccc(NS(=O)(=O)c3ccc(Cl)cc3)cc2C1=O	58.5%
C[C@@H]1CN([C@@H](C)CO)C(=O)c2cccc(NC(=O)c3cnccn3)c2O[C@H]1CN(C)S(=O)(=O)c1cccs1	9.49%
COc1ccc(S(=O)(=O)N(C)C[C@H]2Oc3ccc(N(C)C)cc3C(=O)N([C@@H](C)CO)C[C@@H]2C)cc1	11.7%
O=C(CSc1nnc2c(n1)[nH]c1ccccc12)Nc1cccc(C(F)(F)F)c1	112% (active)
COc1ccc(-c2nnc(SCC(=O)Nc3cccc(SC)c3)n2C)cc1	-20%
COc1cc(O)cc(C)c1C(=O)OC1C(CO)OC(n2ccc(=O)[nH]c2=O)C1OC(C)=O (stereo not given)	6.97%
C[C@@H]1CN([C@@H](C)CO)C(=O)Cc2cc(NC(=O)Nc3ccc4c(c3)OCO4)ccc2O[C@@H]1CN(C)S(=O)(=O)c1ccc(Cl)cc1	30.8%
C[C@@H]1CN([C@H](C)CO)C(=O)Cc2cc(NC(=O)NC3CCCCC3)ccc2O[C@H]1CN(C)Cc1ccc(Cl)c(Cl)c1	20.7%
C[C@@H]1CN([C@H](C)CO)C(=O)c2cccc(NS(=O)(=O)c3ccc(F)cc3)c2O[C@@H]1CN(C)C(=O)Nc1ccc(C(F)(F)F)cc1	101% (active)
COc1ccc(-c2nnc(SCC(=O)O)n2-c2ccccc2)cc1OC	-16.5%
O=C(CS(=O)(=O)Cc1ccccc1)Nc1cccnc1	4.64%
CCOc1c(S(=O)(=O)NCc2cccnc2)ccc(Cl)c1Cl	-5.95%
COC(=O)c1c(C)n(CCNc2ccc([N+](=O)[O-])cc2)c2ccc(O)cc12	32.6%
N#C/C(=C\c1ccc(O)c(O)c1)C(=O)NCc1ccccc1	133% (active)
CC(C)NC(=O)N(C)C[C@H]1Oc2c(NS(=O)(=O)c3ccc(Cl)cc3)cccc2C(=O)N([C@@H](C)CO)C[C@H]1C	12.1%

Compound	inhibition
Cc1ccnc(NC(c2cccc([N+](=O)[O-])c2)c2ccc3ccc(C)nc3c2O)c1 (stereo not given)	101% (active)
C[C@@H]1CN([C@@H](C)CO)C(=O)c2cc(NS(=O)(=O)c3ccccc3)ccc2O[C@H]1CN(C)CC1CC1	-13.4%
C[C@H]1CN([C@@H](C)CO)C(=O)Cc2cc(NC(=O)Cc3ccccc3)ccc2O[C@@H]1CN(C)Cc1ccc(Cl)c(Cl)c1	96.8% (active)
COc1ccc(CN(C)C[C@H]2Oc3c(NC(=O)c4cnccn4)cccc3C(=O)N([C@H](C)CO)C[C@@H]2C)cc1	5.98%
O=C(CN1C(=O)c2ccccc2S1(=O)=O)Nc1ccc(F)c(F)c1	36.7%
C[C@H]1CN([C@@H](C)CO)C(=O)c2cccc(NC(=O)CCCCCC(=O)Nc3ccccc3N)c2O[C@H]1CN(C)C(=O)Nc1ccccc1	10.1%
C[C@@H]1CN([C@H](C)CO)C(=O)Cc2cc(NC(=O)Cc3ccccc3)ccc2O[C@H]1CN(C)Cc1ccc(Oc2ccccc2)cc1	13.7%
C[C@@H]1CN([C@H](C)CO)C(=O)c2cc(NC(=O)Nc3ccccc3)ccc2O[C@H]1CN(C)Cc1ccc(Cl)c(Cl)c1	-8.23%
C[C@@H]1CN([C@H](C)CO)C(=O)Cc2cc(N(C)C)ccc2O[C@@H]1CN(C)Cc1ccccc1	124% (active)
C[C@H]1CN([C@@H](C)CO)C(=O)Cc2cc(NC(=O)Nc3cccc4ccccc34)ccc2O[C@@H]1CN(C)S(C)(=O)=O	0.688%
CC(=O)Nc1ccc(NC(=O)COc2ccccc2C(=O)Nc2cccc(Cl)c2Cl)cc1	-3.66%
C[C@@H]1CN([C@@H](C)CO)C(=O)c2cc(NS(=O)(=O)c3ccccc3)ccc2O[C@@H]1CN(C)Cc1ccc(C(=O)O)cc1	28.2%
C[C@H]1CN([C@@H](C)CO)C(=O)Cc2cc(NC(=O)Nc3ccc4c(c3)OCO4)ccc2O[C@H]1CN(C)Cc1ccc(C(=O)Nc2ccccc2N)cc1	127% (active)
C[C@H](CO)N1C[C@H](C)[C@@H](CN(C)C(=O)Nc2ccccc2)Oc2ccc(N(C)C)cc2C1=O	14.4%
O=C1c2ccccc2C(=O)C1c1cc(=O)[nH]c2c1ccc1ccccc12	11.8%
Cc1ccc(S(=O)(=O)N(C)C[C@@H]2Oc3ccc(NS(=O)(=O)c4c(C)noc4C)cc3CC(=O)N([C@H](C)CO)C[C@H]2C)cc1	-13.6%
O=C(c1ccc(Cl)cc1)n1c(=O)oc2cc(Cl)ccc21	132% (active)
COc1ccc(OC)c(NC(=O)c2cnn(-c3ccccc3Cl)c2NC(=O)c2ccco2)c1	21.2%
C[C@@H]1CN([C@H](C)CO)C(=O)c2cc(NC(=O)Cc3cn(C)c4ccccc34)ccc2O[C@H]1CN(C)S(C)(=O)=O	15.5%
C[C@@H]1CN([C@H](C)CO)C(=O)Cc2cc(NC(=O)Nc3ccc4c(c3)OCO4)ccc2O[C@H]1CN(C)Cc1ccc(C(F)(F)F)cc1	77%
O=C(O)c1c(Br)c(Br)c(Br)c(Br)c1-c1c2ccc(=O)cc-2oc2cc(O)ccc12	21.5%
CC(C)NC(=O)N(C)C[C@@H]1Oc2ccc(NS(=O)(=O)c3cn(C)cn3)cc2C(=O)N([C@@H](C)CO)C[C@@H]1C	18.9%
Cc1noc(C)c1S(=O)(=O)Nc1ccc2c(c1)C(=O)N([C@@H](C)CO)C[C@@H](C)[C@H](CN(C)C(=O)Nc1cccc3ccccc13)O2	7.46%
Cc1ccc(N(C(C)C(=O)Nc2ccc(F)c(Cl)c2)S(C)(=O)=O)cc1C (stereo not given)	32.7%

Compound	inhibition
Cc1ccc(S(=O)(=O)N(C)C[C@@H]2Oc3ccc(NC(=O)Cn4cnnn4)cc3CC(=O)N([C@H](C)CO)C[C@H]2C)cc1	-11.1%
Cc1ccc(CC2C(=O)N(c3cccc(C(F)(F)F)c3)C(=O)C2C)cc1 (stereo not given)	54.7%
C[C@H](CO)N1C[C@H](C)[C@@H](CN(C)Cc2ccc(C(=O)Nc3ccccc3N)cc2)Oc2c(NC(=O)C3CC3)cccc2C1=O	106% (active)
C[C@@H]1CN([C@H](C)CO)C(=O)c2cccc(NC(=O)c3nc4ccccc4s3)c2O[C@@H]1CN(C)Cc1ccc(Oc2ccccc2)cc1	54.9%
COc1ccc(NC(=S)SC)cc1OC	87.2% (active)
C[C@H](CO)N1C[C@H](C)[C@H](CN(C)Cc2ccncc2)Oc2ccc(NC(=O)Cc3cn(C)c4ccccc34)cc2CC1=O	6.89%
CCOc1cc(S(=O)(=O)NC2CC(C)(C)NC(C)(C)C2)ccc1F	-9.77%
COc1ccc(N(Cc2cc3ccccc3[nH]c2=O)C(=O)c2cccc(OC)c2)cc1	-11%
O=C(CC(=O)c1ccccc1O)c1ccccc1	42.5%
C[C@@H]1CCCCO[C@@H](CN(C)C)[C@@H](C)CN([C@H](C)CO)C(=O)c2cc(NC(=O)c3ccncc3)ccc2O1	17.5%
CCC(=O)O[C@]1(C(=O)CCl)[C@@H](C)CC2C3CCC4=CC(=O)C=C[C@]4(C)[C@@]3(F)[C@@H](O)C[C@@]21C (stereo not given in full)	7.72%
C[C@@H]1CN([C@H](C)CO)C(=O)Cc2cc(NC(=O)CCN3CCOCC3)ccc2O[C@H]1CN(C)C	13.7%
COc1c(C)c2c(c(O)c1C/C=C(\C)CCC(=O)O)C(=O)OC2	139% (active)
COC(=O)c1c(NC(=O)COc2ccc(C(C)C)c(C)c2)sc2c1CCC2	-13.1%
C[C@@H]1CN([C@H](C)CO)C(=O)Cc2cc(NS(C)(=O)=O)ccc2O[C@@H]1CN(C)C(=O)Nc1ccc2c(c1)OCO2	-3.88%
Cc1noc(C)c1NC(=O)N(C)C[C@H]1Oc2ccc(NC(=O)Nc3ccc(C(F)(F)F)cc3)cc2CC(=O)N([C@@H](C)CO)C[C@@H]1C	8.18%
C[C@H]1CN([C@@H](C)CO)C(=O)Cc2cc(NC(=O)Nc3ccc(F)cc3)ccc2O[C@H]1CN(C)S(=O)(=O)c1ccccc1	108% (active)
O=C(CSc1nnc(-c2ccncc2)n1-c1ccc(Cl)cc1)Nc1ccc(C(=O)O)cc1	-34.2%
CC(C)(C)c1ccc(Cn2c(=N)n(CC(=O)O)c3ccccc32)cc1	31%
C=CCn1c(=O)c(C(=O)NCc2ccccn2)c(O)c2ccccc21	-12.4%
C[C@@H]1CN([C@H](C)CO)C(=O)Cc2cc(NC(=O)Nc3ccc(C(F)(F)F)cc3)ccc2O[C@@H]1CN(C)S(=O)(=O)c1ccccc1	31.7%
Cc1cc(C)cc(OCC(=O)Nc2cccc(-c3nnc(-c4ccccc4)o3)c2)c1	42.7%

Source: PubChem BioAssay AID2330 (Broad Institute, 2010)
